Results filed as inconclusive are left out. Activity calls are given as the source filed them. Unless noted, the call rests on the fitted dose curve; in most records, active means well fitted curve in the direction sought with a large enough effect; inconclusive means small, poorly fitted or top-dose-only effect, or another doubt; inactive means no such curve, though single readings can be large; an effect the other way counts as inactive or inconclusive.
Experiments:
[1] = qHTS Assay for Lipid Storage Modulators (AID 1519; calls by dose curve; on activity change, negative = inhibition: on the % scale 0 is the no-effect control and ±100 the full control effect); details: Drosophila S3 cells, BODIPY lipid droplet/cell ratio, laser cytometry, cells loaded with oleic acid; for activity change, negative = inhibition: at 57.5 µM (top of the series)
Procedure, shortened: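 Cells seeded at 5,000 per well were treated with compounds over a concentration series and loaded with oleic acid (400 uM, as added). Lipid droplet fluorescence (488 nm excitation, 500-530 nm channel) was read by laser-scanning cytometry and normalized to 20 uM Triacsin C.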

[2] = biological target: ATP-dependent 6-phosphofructokinase (Trypanosoma brucei brucei) (UniProt O15648); test: qHTS Assay to Find Inhibitors of T. brucei phosphofructokinase: hit validation (AID 492961);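 further: luminescence reports ADP formed as PFK phosphorylates fructose-6-phosphate with ATP; on the % scale 0 is the no-effect control and ±100 the full control effect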; details: T. brucei PFK, ADP-Glo luminescence; series mostly up to 24.3 µM
Procedure, shortened: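 Percent activity derived from corrected luminescence, normalized between 0x and 1x enzyme controls, then fitted to concentration-response curves. Conditions: 1.25 nM PFK, 0.1 mM ATP, 0.5 mM F6P, 45 min RT.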

[3] = biological target: Luciferin 4-monooxygenase (Photinus pyralis) (UniProt P08659); test: Biochemical firefly luciferase enzyme assay for NPC (AID 624030); further: nearly all actives have a fitted effect of over 70% in size; further: potency means the concentration at half of the fitted maximal effect;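 on activity change, negative = inhibition: purified P. pyralis luciferase at 10 nM with luciferin and ATP substrate; 0% = DMSO and -100% = full luciferase inhibition by PTC124 control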; details: purified P. pyralis luciferase, luminescence, 5 min; series mostly up to 24.9 µM
Procedure, shortened: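 Counter-screen for direct inhibition of the luciferase enzyme by approved-drug library compounds, run at 10 nM enzyme in 50 mM Tris acetate (final). Luminescence was read within 5 min of enzyme-buffer addition and normalized to PTC124 versus DMSO (0%).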

[4] = qHTS profiling for inhibitors of Plasmodium falciparum proliferation (AID 504749); further: potency means the concentration at half of the fitted maximal effect;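 on activity, negative = inhibition: 0% = DMSO vehicle and full inhibition = artemisinin control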; on all read-outs here: nearly all actives have a fitted effect of over 60% in size; details: P. falciparum in erythrocytes, SYBR Green DNA, 72 h; for activity, negative = inhibition: at 28.7 µM (top of the series)
Procedure, shortened: (§1)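 Quantitative HTS: compounds pinned into medium, infected erythrocytes added (0.3% parasitemia, 2.5% hematocrit), 72 h culture at 37 C under 5% CO2. Saponin/Triton lysis with SYBR Green I, overnight RT, then fluorescence read.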

[5] = system: 3D7; test: as above; details: P. falciparum in erythrocytes, SYBR Green DNA, 72 h; series mostly up to 12.8 µM
Procedure, shortened: as §1

[6] = system: CP238; test: as above; details: P. falciparum in erythrocytes, SYBR Green DNA, 72 h; series mostly up to 12.8 µM
Procedure, shortened: as §1

[7] = system: CP262; test: as above; details: P. falciparum in erythrocytes, SYBR Green DNA, 72 h; series mostly up to 12.8 µM
Procedure, shortened: as §1

[8] = system: CP269; test: as above; details: P. falciparum in erythrocytes, SYBR Green DNA, 72 h; series mostly up to 12.8 µM
Procedure, shortened: as §1

[9] = system: CP305; test: as above; details: P. falciparum in erythrocytes, SYBR Green DNA, 72 h; series mostly up to 12.8 µM
Procedure, shortened: as §1

[10] = system: CP325; test: as above; details: P. falciparum in erythrocytes, SYBR Green DNA, 72 h; series mostly up to 12.8 µM
Procedure, shortened: as §1

[11] = system: CP329; test: as above; details: P. falciparum in erythrocytes, SYBR Green DNA, 72 h; series mostly up to 12.8 µM
Procedure, shortened: as §1

[12] = system: DIV30; test: as above; details: P. falciparum in erythrocytes, SYBR Green DNA, 72 h; series mostly up to 12.8 µM
Procedure, shortened: as §1

[13] = system: FAB9; test: as above; details: P. falciparum in erythrocytes, SYBR Green DNA, 72 h; series mostly up to 12.8 µM
Procedure, shortened: as §1

[14] = system: PC49; test: as above; details: P. falciparum in erythrocytes, SYBR Green DNA, 72 h; series mostly up to 12.8 µM
Procedure, shortened: as §1

[15] = biological target: Ubiquitin carboxyl-terminal hydrolase 1 (Homo sapiens) (UniProt O94782); test: Inhibitors of USP1/UAF1: Pilot qHTS (AID 504865); details: purified USP1/UAF1, Ub-rhodamine cleavage fluorescence; series mostly up to 114 µM; further: nearly all actives have a fitted effect of over 35% in size; further: potency means the concentration at half of the fitted maximal effect;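 on activity change, negative = inhibition: rhodamine fluorescence freed from ubiquitin-rhodamine substrate followed over time; top concentration of the series differs between compounds; on the % scale 0 is the no-effect control and ±100 the full control effect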
Procedure, shortened: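 Deubiquitinase activity followed as kinetic rhodamine fluorescence release from 150 nM Ub-Rho. 1 nM USP1/UAF1 with compound, after 15 min room-temperature preincubation, in HEPES pH 7.8 buffer containing TCEP, EDTA, BSA and Tween-20.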

[16] = system: C2A; test: qHTS profiling for inhibitors of Plasmodium falciparum proliferation (AID 504749); further: nearly all actives have a fitted effect of over 60% in size; further: potency means the concentration at half of the fitted maximal effect;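 on activity, negative = inhibition: 0% = DMSO vehicle and full inhibition = artemisinin control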; details: P. falciparum in erythrocytes, SYBR Green DNA, 72 h; series mostly up to 12.8 µM
Procedure, shortened: as §1

[17] = measured here: cell count channel max response
[18] = measured here: lipid channel max response

Chain of Luciferin 4-monooxygenase (Photinus pyralis) (P08659 whole entry, looked up): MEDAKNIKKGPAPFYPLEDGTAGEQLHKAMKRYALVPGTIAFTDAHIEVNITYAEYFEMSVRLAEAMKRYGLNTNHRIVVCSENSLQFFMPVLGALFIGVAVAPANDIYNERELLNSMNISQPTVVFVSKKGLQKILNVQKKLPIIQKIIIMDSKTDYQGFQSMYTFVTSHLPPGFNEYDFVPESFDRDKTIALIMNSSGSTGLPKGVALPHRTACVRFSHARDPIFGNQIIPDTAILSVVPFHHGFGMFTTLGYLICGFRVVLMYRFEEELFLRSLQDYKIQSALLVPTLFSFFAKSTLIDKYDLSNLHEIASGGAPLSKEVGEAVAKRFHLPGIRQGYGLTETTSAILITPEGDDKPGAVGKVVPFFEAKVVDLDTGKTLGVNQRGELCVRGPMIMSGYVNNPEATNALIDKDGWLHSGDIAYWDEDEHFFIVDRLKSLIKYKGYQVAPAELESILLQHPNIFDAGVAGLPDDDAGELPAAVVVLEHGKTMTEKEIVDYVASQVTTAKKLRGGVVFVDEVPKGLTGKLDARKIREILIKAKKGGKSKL
Chain of ATP-dependent 6-phosphofructokinase (Trypanosoma brucei brucei) (O15648 whole entry, looked up): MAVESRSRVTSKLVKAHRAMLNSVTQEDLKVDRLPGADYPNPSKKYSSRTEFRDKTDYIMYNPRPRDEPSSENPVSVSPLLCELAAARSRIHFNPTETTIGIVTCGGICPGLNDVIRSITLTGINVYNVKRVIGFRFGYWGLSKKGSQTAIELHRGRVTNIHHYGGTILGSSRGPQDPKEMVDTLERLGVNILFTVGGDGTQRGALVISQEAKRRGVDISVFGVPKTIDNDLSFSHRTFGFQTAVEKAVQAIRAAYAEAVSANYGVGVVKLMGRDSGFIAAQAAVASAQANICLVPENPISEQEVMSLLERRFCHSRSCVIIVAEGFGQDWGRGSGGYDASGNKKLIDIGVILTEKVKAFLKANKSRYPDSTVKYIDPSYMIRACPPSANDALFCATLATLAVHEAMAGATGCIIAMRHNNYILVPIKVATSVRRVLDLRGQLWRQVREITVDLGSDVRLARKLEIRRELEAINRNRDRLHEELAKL
Chain of Ubiquitin carboxyl-terminal hydrolase 1 (Homo sapiens) (O94782 whole entry, looked up): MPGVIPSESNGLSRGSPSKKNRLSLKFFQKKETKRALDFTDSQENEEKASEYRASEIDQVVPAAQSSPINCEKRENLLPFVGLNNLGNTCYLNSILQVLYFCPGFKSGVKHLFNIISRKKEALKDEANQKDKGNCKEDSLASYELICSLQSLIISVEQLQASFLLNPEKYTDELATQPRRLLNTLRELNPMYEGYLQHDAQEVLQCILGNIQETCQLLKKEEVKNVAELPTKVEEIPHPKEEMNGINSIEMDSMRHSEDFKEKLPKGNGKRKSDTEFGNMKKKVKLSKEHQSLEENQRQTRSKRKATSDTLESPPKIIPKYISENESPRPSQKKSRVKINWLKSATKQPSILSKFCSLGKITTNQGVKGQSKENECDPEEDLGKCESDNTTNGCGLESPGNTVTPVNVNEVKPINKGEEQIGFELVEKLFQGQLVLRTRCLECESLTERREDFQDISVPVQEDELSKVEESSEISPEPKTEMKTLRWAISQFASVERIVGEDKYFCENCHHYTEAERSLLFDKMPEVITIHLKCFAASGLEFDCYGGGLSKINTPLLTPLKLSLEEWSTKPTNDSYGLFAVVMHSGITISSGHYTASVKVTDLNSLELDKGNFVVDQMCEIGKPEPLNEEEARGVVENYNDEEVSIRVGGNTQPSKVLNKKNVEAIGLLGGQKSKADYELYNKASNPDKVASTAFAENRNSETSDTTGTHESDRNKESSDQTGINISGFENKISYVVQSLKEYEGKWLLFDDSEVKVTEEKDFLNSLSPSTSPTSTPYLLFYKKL

CC(=O)O[C@@]1(C(C)=O)CCC2C3CC(C)C4=CC(=O)CC[C@@]4(C)C3CC[C@]21C (some centres undefined)
4.77%: max response [1, 17]
active: Potency ([4]; parasite line B) 12.6 µM
-5.62%: max response [1, 18]
inactive: activity change, negative = inhibition [1] -11.6% | outcome [2] | Potency [3] | Potency [5] | Potency [6] | Potency [7] | Potency [8] | Potency [9] | Potency [10] | Potency [11] | Potency [12] | Potency [13] | Potency [14]

C=Cc1c(C)/c2[n-]/c1=C\c1[n-]c(c(CC)c1C)/C=c1\[n-]c3c(c1C)C(=O)C(C(=O)[O-])C=3c1[n-]c(c(C)c1CCC(=O)[O-])\C=2.[Cu].[Na+].[Na+] (centres undefined)
-5.82%: max response [1, 17]
inactive: activity change, negative = inhibition [1] 23.5% | activity, negative = inhibition ([4]; parasite line A) -17.5% | Potency [5] | Potency [16] | Potency [7] | Potency [8] | Potency [9] | Potency [10] | Potency [11] | Potency [12] | Potency [13] | Potency [14]
20.1%: max response [1, 18]
active: Potency [15] 20 µM | Potency [3] 32.2 µM

C[C@@]12CCC(=O)C=C1C=CC1C2CC[C@]2(C)C1CC[C@@]21CCC(=O)O1 (some centres undefined)
12.9%: max response [1, 18]
3.63%: max response [1, 17]
inactive: activity change, negative = inhibition [1] 7.74% | outcome [2] | Potency [15] | Potency [3] | activity, negative = inhibition ([4]; parasite line B) -24.2% | Potency [5] | Potency [6] | Potency [7] | Potency [8] | Potency [9] | Potency [10] | Potency [11] | Potency [12] | Potency [13] | Potency [14]
